What was measured:
Assay in all cases: DAPPL (digital affinity profiling via proximity ligation, sequencing); 10 mM Tris-HCl pH 7.5, 50 mM NaCl, 1 mM DTT, 4% glycerol, room temperature, 30 min; GST-TFs on glutathione beads, 16-mer random dsDNA library, 0.1% formaldehyde crosslink after washing; high values mean tight binding
[1] = target: T1, FLI1 (Homo sapiens, UniProt Q01543 1-452); details: protein: recombinant; tags: N-terminal GST; dsDNA, one strand shown
T1 sequence: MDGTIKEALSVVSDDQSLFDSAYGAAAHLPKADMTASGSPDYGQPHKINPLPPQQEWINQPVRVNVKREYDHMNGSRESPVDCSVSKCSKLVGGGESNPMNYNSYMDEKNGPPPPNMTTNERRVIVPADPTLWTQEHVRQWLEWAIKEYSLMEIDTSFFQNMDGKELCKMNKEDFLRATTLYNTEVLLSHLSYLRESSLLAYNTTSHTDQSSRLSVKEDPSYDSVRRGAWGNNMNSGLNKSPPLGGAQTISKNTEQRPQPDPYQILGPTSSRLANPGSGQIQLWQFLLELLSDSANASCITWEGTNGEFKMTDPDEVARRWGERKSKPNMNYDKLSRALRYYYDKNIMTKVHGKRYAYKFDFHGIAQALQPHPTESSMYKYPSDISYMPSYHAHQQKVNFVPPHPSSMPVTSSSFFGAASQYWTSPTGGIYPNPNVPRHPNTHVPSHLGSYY
How it was run: (§1)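 In yeast, human transcription factors were expressed with a GST fusion, then pulled down on glutathione beads and given DNA barcodes. Pooled with a tag-only sample, they were exposed to 200 nmole of a 16-mer random double-stranded DNA library (Tris/NaCl/DTT/glycerol buffer, room temperature, 30 min), washed, crosslinked with 0.1% formaldehyde, proximity-ligated using BsaI/T4 ligase for 1 h at 37 °C, PCR-amplified and read on an Illumina NextSeq500. Each hexamer's frequency of reads for a factor, divided by the matching frequency for the tag-only sample, gives the binding signal.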

[2] = target: T2, ELK1 (Homo sapiens, UniProt P19419 1-428); details: protein: recombinant; tags: N-terminal GST; dsDNA, one strand shown
T2 sequence: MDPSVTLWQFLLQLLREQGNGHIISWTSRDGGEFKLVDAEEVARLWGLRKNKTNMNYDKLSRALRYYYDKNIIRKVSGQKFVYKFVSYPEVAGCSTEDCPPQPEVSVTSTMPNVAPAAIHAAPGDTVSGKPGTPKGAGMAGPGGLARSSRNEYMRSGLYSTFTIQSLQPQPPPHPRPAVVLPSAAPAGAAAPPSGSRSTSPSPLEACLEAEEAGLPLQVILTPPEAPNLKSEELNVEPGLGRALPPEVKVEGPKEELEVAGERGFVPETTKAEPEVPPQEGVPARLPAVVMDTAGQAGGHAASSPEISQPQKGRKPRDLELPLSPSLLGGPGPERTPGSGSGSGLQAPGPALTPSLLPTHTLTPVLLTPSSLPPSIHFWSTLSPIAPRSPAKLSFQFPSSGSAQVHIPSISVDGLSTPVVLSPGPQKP
How it was run: as §1

[3] = target: T3, GABPA (Homo sapiens, UniProt Q06546 1-454); details: protein: recombinant; tags: N-terminal GST; dsDNA, one strand shown
T3 sequence: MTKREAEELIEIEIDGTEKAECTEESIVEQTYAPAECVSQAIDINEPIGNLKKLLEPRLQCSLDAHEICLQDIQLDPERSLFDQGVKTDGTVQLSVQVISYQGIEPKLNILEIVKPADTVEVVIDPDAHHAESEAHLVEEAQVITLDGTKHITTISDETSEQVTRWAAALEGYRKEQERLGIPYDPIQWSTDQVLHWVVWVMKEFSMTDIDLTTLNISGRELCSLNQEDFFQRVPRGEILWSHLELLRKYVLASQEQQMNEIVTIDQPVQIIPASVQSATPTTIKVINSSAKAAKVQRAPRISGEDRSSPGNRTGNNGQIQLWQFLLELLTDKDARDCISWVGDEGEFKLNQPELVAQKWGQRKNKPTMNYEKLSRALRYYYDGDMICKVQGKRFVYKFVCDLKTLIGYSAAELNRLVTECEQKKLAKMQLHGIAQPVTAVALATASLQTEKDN
How it was run: as §1

[4] = target: T4, ERG (Homo sapiens, UniProt P11308 1-479); details: protein: recombinant; tags: N-terminal GST; dsDNA, one strand shown
T4 sequence: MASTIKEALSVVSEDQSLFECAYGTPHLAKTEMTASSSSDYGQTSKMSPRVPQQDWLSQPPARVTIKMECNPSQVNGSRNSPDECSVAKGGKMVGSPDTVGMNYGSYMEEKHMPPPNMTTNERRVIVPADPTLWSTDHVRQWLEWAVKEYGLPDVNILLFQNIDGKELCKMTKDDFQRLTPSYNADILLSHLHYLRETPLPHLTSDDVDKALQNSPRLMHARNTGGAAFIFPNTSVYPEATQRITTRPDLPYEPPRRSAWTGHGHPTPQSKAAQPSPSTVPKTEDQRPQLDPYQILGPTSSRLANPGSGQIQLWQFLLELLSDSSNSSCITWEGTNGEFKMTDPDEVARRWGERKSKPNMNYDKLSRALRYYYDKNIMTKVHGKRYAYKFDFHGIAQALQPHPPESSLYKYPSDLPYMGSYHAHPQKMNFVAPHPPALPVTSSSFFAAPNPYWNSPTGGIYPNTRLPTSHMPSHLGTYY
How it was run: as §1

[5] = target: ELF1 (Homo sapiens, UniProt P32519 1-619); details: protein: recombinant; tags: N-terminal GST; dsDNA, one strand shown
How it was run: as §1

[6] = target: T5, EHF (Homo sapiens, UniProt Q9NZC4 1-300); details: protein: recombinant; tags: N-terminal GST; dsDNA, one strand shown
T5 sequence: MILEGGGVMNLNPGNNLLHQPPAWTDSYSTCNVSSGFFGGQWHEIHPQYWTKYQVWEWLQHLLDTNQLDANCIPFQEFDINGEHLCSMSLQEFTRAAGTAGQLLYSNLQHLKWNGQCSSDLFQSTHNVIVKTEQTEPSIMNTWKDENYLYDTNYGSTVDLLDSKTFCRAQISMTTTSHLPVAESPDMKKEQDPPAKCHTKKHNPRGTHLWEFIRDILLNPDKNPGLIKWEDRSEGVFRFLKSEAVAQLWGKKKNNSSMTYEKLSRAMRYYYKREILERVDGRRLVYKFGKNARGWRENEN
How it was run: as §1

[7] = target: SPI1 (Homo sapiens, UniProt P17947 1-270); details: protein: recombinant; tags: N-terminal GST; dsDNA, one strand shown
How it was run: as §1

[8] = target: SPIB (Homo sapiens, UniProt Q01892 1-262); details: protein: recombinant; tags: N-terminal GST; dsDNA, one strand shown
How it was run: as §1

[9] = target: T6, ELK3 (Homo sapiens, UniProt P41970 1-407); details: protein: recombinant; tags: N-terminal GST; dsDNA, one strand shown
T6 sequence: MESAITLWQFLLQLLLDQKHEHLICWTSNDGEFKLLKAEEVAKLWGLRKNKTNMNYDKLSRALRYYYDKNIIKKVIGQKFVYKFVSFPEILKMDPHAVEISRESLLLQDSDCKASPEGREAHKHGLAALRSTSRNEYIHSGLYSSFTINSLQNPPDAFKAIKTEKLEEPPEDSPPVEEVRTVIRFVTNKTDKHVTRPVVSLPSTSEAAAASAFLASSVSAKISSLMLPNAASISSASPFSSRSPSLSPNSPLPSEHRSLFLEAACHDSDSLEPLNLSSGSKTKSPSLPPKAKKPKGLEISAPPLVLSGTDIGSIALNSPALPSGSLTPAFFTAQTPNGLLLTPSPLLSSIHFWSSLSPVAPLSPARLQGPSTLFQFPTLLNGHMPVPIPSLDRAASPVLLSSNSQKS
How it was run: as §1

[10] = target: T7, FEV (Homo sapiens, UniProt Q99581 1-238); details: protein: recombinant; tags: N-terminal GST; dsDNA, one strand shown
T7 sequence: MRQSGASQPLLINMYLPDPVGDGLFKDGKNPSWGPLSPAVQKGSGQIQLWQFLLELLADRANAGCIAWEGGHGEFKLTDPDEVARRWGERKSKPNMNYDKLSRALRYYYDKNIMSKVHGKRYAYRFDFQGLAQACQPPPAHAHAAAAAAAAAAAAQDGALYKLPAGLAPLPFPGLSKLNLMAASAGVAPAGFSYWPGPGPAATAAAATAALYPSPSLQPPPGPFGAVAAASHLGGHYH
How it was run: as §1

[11] = target: ETV5 (Homo sapiens, UniProt P41161 1-510); details: protein: recombinant; tags: N-terminal GST; dsDNA, one strand shown
How it was run: as §1

[12] = target: HSF1 (Homo sapiens, UniProt Q00613 1-529); details: protein: recombinant; tags: N-terminal GST; chain copies: 3; dsDNA, one strand shown
How it was run: as §1

[13] = target: T8, SPIC (Homo sapiens, UniProt Q8N5J4 1-248); details: protein: recombinant; tags: N-terminal GST; dsDNA, one strand shown
T8 sequence: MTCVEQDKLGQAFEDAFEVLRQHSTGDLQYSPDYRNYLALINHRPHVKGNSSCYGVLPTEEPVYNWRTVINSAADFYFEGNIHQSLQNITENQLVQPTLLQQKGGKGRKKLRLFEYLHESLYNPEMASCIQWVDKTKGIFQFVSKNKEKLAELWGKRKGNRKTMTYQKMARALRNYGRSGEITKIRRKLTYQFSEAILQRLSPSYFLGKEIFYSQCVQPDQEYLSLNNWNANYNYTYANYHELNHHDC
How it was run: as §1

[14] = target: ELF4 (Homo sapiens, UniProt Q99607 1-663); details: protein: recombinant; tags: N-terminal GST; dsDNA, one strand shown
How it was run: as §1

[15] = target: T9, ELK4 (Homo sapiens, UniProt P28324-2 1-405); details: protein: recombinant; tags: N-terminal GST; dsDNA, one strand shown
T9 sequence: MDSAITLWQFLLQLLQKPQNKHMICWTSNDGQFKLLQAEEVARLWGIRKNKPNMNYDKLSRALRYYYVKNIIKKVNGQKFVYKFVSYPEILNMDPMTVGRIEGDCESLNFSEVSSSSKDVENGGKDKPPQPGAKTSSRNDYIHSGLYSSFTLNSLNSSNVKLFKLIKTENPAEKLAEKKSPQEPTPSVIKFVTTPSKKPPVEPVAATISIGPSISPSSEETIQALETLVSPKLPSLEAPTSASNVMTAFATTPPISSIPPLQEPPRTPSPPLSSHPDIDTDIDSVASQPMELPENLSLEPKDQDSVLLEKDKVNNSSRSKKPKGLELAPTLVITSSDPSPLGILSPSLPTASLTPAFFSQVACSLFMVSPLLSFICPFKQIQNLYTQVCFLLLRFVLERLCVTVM
How it was run: as §1

[16] = target: T10, ETV2 (Homo sapiens, UniProt O00321 1-342); details: protein: recombinant; tags: N-terminal GST; dsDNA, one strand shown
T10 sequence: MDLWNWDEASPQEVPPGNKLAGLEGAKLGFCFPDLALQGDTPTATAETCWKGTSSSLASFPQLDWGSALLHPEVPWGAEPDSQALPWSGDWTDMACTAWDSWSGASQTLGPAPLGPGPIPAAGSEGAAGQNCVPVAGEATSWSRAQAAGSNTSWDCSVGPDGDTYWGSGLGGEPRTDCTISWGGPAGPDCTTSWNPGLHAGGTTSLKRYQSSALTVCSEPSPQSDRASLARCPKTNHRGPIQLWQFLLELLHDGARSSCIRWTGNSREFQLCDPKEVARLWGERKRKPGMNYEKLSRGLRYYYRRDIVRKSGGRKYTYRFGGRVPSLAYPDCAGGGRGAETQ
How it was run: as §1

[17] = target: T11, ELF3 (Homo sapiens, UniProt P78545 1-371); details: protein: recombinant; tags: N-terminal GST; dsDNA, one strand shown
T11 sequence: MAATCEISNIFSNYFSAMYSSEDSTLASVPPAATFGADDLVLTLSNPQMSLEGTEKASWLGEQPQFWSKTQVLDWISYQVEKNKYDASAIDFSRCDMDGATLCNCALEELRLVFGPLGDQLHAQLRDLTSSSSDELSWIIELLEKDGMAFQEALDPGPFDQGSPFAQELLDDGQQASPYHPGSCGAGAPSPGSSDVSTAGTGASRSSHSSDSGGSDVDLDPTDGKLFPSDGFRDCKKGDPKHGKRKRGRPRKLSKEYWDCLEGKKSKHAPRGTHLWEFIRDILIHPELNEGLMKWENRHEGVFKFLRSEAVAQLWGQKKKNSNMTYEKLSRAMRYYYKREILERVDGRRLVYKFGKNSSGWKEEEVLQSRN
How it was run: as §1

[18] = target: CRX (Homo sapiens, UniProt O43186 1-299); details: protein: recombinant; tags: N-terminal GST; dsDNA, one strand shown
How it was run: as §1

[19] = target: ETV1 (Homo sapiens, UniProt P50549 1-477); details: protein: recombinant; tags: N-terminal GST; dsDNA, one strand shown
How it was run: as §1

ELF1, sequence (P32519 whole entry): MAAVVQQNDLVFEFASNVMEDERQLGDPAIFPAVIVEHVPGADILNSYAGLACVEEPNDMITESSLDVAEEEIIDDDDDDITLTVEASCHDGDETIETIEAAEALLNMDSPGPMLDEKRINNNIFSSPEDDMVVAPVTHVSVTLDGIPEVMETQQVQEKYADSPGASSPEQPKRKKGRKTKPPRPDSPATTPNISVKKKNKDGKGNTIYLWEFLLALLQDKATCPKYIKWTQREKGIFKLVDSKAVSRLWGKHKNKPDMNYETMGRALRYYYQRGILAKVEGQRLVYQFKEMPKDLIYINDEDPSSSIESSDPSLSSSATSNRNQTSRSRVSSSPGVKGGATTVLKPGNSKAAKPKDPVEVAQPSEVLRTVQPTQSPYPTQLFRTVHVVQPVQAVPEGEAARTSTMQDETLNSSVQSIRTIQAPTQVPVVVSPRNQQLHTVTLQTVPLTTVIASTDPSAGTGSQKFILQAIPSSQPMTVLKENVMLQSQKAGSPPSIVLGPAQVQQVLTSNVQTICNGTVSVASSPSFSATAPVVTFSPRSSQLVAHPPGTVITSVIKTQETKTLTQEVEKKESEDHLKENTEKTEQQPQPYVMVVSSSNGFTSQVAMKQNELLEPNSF
SPIB, sequence (Q01892 whole entry): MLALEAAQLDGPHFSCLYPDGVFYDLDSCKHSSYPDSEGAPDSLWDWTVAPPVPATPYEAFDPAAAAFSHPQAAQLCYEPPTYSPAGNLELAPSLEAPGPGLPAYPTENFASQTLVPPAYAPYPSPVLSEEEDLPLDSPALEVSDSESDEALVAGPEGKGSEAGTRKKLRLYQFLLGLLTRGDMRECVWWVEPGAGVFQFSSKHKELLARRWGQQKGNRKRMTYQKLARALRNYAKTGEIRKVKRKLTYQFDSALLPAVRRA
ETV1, sequence (P50549 whole entry): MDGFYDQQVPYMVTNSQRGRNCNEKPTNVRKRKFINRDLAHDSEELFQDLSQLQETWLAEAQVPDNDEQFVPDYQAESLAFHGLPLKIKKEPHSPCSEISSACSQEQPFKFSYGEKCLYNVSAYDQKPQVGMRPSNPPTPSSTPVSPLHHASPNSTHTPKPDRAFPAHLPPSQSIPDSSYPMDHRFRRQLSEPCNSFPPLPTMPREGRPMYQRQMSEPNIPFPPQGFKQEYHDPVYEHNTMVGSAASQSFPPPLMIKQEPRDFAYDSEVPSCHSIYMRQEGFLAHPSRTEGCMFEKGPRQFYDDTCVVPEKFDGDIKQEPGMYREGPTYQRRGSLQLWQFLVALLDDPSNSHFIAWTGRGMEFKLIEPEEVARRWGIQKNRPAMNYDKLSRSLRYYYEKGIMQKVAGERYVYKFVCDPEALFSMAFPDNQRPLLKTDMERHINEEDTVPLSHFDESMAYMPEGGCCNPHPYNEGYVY
ELF4, sequence (Q99607 whole entry): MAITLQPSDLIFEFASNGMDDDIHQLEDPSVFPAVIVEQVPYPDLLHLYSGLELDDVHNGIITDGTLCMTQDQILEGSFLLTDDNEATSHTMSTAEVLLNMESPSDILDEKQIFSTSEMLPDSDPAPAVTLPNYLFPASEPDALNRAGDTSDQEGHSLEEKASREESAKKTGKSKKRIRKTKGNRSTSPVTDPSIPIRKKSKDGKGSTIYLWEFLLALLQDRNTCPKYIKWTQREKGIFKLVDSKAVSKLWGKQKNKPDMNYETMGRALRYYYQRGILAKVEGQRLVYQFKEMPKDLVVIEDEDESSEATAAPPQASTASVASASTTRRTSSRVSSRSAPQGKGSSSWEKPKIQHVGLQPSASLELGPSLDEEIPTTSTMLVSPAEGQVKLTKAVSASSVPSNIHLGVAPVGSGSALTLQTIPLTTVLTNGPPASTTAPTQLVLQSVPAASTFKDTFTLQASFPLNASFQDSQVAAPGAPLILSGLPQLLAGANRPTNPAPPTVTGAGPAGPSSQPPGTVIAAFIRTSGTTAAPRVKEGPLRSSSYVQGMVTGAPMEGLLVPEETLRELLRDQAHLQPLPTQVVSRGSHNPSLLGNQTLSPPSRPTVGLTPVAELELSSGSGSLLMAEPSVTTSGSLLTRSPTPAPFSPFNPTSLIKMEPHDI
ETV5, sequence (P41161 whole entry): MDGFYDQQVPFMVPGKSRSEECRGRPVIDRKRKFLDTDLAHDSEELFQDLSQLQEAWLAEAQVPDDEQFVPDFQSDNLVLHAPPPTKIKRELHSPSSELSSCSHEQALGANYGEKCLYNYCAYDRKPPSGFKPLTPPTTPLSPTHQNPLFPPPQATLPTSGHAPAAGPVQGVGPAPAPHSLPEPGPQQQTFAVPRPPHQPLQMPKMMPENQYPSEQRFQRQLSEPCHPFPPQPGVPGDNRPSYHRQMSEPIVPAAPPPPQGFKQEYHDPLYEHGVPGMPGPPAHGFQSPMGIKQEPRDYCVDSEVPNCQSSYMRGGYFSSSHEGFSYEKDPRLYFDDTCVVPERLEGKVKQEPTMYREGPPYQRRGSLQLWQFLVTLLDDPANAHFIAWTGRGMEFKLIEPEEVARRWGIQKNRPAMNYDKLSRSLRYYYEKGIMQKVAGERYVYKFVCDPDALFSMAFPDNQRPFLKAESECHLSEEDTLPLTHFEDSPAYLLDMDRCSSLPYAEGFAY
HSF1, sequence (Q00613 whole entry): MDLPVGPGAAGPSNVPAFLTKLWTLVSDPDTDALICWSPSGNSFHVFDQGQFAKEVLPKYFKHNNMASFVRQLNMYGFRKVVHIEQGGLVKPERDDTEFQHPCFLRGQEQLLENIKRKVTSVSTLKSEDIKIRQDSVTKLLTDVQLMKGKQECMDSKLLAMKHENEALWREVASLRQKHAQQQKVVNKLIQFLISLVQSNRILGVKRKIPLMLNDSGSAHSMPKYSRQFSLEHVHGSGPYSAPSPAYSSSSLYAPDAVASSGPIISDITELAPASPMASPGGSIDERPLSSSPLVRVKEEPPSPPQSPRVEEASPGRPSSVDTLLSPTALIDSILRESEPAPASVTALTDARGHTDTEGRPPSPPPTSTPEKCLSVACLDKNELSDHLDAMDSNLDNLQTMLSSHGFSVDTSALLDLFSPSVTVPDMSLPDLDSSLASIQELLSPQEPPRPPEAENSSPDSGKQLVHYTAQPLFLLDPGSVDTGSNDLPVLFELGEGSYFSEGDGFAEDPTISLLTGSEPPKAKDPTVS
CRX, sequence (O43186 whole entry): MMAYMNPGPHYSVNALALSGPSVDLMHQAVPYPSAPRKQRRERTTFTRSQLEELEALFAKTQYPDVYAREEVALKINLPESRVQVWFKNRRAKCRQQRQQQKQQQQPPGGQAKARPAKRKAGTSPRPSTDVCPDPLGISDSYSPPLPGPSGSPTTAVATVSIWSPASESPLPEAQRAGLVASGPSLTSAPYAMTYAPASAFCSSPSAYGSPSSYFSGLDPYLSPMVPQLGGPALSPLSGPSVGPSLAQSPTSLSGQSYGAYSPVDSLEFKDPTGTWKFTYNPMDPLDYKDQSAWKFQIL

AAATAA
binding signal [1]: 1.27 fold enrichment (6-mer frequency, TF over GST control)
binding signal [2]: 1.32 fold enrichment (6-mer frequency, TF over GST control)
binding signal [3]: 1.33 fold enrichment (6-mer frequency, TF over GST control)
binding signal [4]: 1.37 fold enrichment (6-mer frequency, TF over GST control)
binding signal [5]: 1.33 fold enrichment (6-mer frequency, TF over GST control)
binding signal [6]: 1.29 fold enrichment (6-mer frequency, TF over GST control)
binding signal [7]: 1.32 fold enrichment (6-mer frequency, TF over GST control)
binding signal [8]: 1.39 fold enrichment (6-mer frequency, TF over GST control)
binding signal [9]: 1.33 fold enrichment (6-mer frequency, TF over GST control)
binding signal [10]: 1.29 fold enrichment (6-mer frequency, TF over GST control)
binding signal [11]: 1.37 fold enrichment (6-mer frequency, TF over GST control)
binding signal [12]: 1.48 fold enrichment (6-mer frequency, TF over GST control)
binding signal [13]: 1.27 fold enrichment (6-mer frequency, TF over GST control)
binding signal [14]: 1.32 fold enrichment (6-mer frequency, TF over GST control)
binding signal [15]: 1.34 fold enrichment (6-mer frequency, TF over GST control)
binding signal [16]: 1.28 fold enrichment (6-mer frequency, TF over GST control)
binding signal [17]: 1.43 fold enrichment (6-mer frequency, TF over GST control)
binding signal [18]: 1.71 fold enrichment (6-mer frequency, TF over GST control)
binding signal [19]: 1.3 fold enrichment (6-mer frequency, TF over GST control)

Source: paper PMC7862700, “An all-to-all approach to the identification of sequence-specific readers for epigenetic DNA modifications on cytosine”
